According to PubChem BioAssay:
Activity calls are given as the source filed them.

Tests used:
[1] = system: Plasmodium falciparum Sir2 (PF13_0152, Sir2A); test: pfSir2 binders on small-molecule microarrays, primary screen, biochemical, small-molecule microarray, 635 nm fluorescence (AID 1098); conditions: small-molecule microarray binding, fluorescence 635 nm; higher = more signal;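 further: score merges spot fluorescence intensity with its signal-to-noise ratio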
[2] = small-molecule microarray binders of probe aDKK1, primary screen, biochemical, biotinylated probe, 635/667 nm fluorescence (AID 1099); conditions: higher = more signal;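 further: score merges 667nm spot fluorescence with signal to noise across triplicate slides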
[3] = small-molecule microarray binders of probe aCHRDL2, primary screen, biochemical, biotinylated probe, 635/667 nm fluorescence (AID 1100); conditions: higher = more signal
[4] = splicing luciferase reporter signal modulators, primary screen, spliceosome inhibition project, cell-based, HEK293, splice +/- reporter (AID 1101); conditions: luminescence, 24 h, higher = more signal, called active from +8 up or from −8 down;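 further: HEK293 cells carrying a splicing-competent luciferase reporter gene; test concentration not given here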
[5] = molecular target: Fibroblast growth factor 10 (Homo sapiens) (UniProt O15520); test: FGF10 binders on small-molecule microarrays, primary screen, biochemical, small-molecule microarray, 635 nm fluorescence (AID 1102); conditions: FGF10 binding, fluorescence 635 nm, higher = more signal
Sequence of Fibroblast growth factor 10 (Homo sapiens) (O15520 whole entry, looked up): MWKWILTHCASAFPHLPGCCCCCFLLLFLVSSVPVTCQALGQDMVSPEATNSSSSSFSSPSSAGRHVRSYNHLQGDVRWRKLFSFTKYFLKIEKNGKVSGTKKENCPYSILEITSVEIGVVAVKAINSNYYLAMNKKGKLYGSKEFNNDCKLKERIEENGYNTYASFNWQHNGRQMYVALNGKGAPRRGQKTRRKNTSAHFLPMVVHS

[6] = system: glycogen synthase kinase-3 (GSK3A per assay name; protocol says GSK3B); test: GSK3 binders on small-molecule microarrays, primary screen, biochemical, small-molecule microarray, 635 nm fluorescence, GSK3A (AID 1103); conditions: small-molecule microarray binding, fluorescence 635 nm; higher = more signal; further: the record names both GSK3A and GSK3B
[7] = molecular target: Epidermal growth factor receptor (Homo sapiens) (UniProt P00533); test: EGFR binders on small-molecule microarrays, primary screen, biochemical, small-molecule microarray, 635 nm fluorescence (AID 1104); conditions: EGFR binding, higher = more signal;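 further: score merges 667 nm emission intensity with spot signal to noise over triplicate slides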
Sequence of Epidermal growth factor receptor (Homo sapiens) (P00533 whole entry, looked up): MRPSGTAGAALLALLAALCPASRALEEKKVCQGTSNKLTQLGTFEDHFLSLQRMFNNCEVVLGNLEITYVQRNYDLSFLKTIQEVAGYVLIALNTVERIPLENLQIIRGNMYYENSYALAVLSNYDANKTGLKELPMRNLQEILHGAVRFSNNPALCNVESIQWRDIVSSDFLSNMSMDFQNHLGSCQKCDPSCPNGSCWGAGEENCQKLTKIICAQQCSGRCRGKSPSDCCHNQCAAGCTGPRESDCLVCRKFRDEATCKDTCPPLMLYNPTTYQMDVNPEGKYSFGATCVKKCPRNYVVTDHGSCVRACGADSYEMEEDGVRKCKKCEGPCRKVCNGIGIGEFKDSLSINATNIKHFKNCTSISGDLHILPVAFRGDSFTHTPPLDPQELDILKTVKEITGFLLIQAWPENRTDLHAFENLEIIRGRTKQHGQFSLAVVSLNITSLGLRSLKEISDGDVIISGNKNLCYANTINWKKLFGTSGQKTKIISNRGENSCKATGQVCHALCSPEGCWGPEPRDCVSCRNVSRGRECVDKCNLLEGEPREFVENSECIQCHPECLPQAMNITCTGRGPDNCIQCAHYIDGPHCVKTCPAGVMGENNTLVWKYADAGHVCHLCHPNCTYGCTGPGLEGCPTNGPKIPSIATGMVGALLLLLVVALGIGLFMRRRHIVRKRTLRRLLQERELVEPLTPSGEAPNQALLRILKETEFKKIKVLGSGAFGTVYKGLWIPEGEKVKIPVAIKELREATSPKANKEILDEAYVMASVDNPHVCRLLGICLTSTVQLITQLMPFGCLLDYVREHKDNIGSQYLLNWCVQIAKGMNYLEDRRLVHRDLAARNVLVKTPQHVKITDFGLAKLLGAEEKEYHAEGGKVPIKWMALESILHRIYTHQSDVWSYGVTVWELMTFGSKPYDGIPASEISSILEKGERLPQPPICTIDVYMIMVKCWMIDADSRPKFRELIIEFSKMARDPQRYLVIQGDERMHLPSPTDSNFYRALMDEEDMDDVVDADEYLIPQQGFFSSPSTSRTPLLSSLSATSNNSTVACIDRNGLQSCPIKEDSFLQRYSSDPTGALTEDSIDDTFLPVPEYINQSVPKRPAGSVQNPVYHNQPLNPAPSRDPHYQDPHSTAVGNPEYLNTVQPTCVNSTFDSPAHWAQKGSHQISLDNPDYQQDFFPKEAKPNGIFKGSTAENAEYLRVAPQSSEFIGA

[8] = molecular target: Follistatin-related protein 3 (Homo sapiens) (UniProt O95633); test: FSTL3 binders on small-molecule microarrays, primary screen, biochemical, small-molecule microarray, 635 nm fluorescence (AID 1105); conditions: FSTL3 binding, higher = more signal;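 further: score merges emission near 667 nm and signal to noise per printed spot across three slides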
Sequence of Follistatin-related protein 3 (Homo sapiens) (O95633 whole entry, looked up): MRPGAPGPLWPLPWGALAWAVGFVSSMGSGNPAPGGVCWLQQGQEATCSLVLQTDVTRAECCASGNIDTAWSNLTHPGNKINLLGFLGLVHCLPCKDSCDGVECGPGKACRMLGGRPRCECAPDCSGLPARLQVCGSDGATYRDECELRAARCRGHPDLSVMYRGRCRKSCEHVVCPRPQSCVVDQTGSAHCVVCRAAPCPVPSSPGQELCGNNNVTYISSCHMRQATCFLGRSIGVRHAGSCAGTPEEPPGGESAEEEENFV

[9] = molecular target: Dickkopf-related protein 1 (Homo sapiens) (UniProt O94907); test: DKK1 binders on small-molecule microarrays, primary screen, biochemical, small-molecule microarray, 635 nm fluorescence scan (AID 1106); conditions: DKK1 binding, higher = more signal;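 further: score merges emission near 667 nm with signal to noise over three replicate slides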
Sequence of Dickkopf-related protein 1 (Homo sapiens) (O94907 whole entry, looked up): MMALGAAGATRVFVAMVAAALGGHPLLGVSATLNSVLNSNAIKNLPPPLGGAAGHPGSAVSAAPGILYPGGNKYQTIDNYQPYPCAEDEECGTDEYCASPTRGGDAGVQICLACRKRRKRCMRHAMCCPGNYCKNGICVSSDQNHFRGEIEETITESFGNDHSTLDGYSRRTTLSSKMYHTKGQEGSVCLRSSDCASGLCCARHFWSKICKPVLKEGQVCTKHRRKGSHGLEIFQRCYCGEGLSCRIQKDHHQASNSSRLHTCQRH

[10] = system: Inhibin beta A chain (activin A); test: INHBA (activin A) binders on microarrays, primary screen, biochemical, small-molecule microarray, 635 nm fluorescence scan (AID 1107); conditions: small-molecule microarray binding, higher = more signal;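 further: mouse activin A protein probed at 4.33 µg/mL on printed slides; score merges bound-protein fluorescence near 667 nm with spot signal-to-noise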
[11] = system: Human papillomavirus type 1a protein E7 (residues 44-93); test: HPV1a E7 fragment binders on microarrays, primary screen, biochemical, small-molecule microarray, residues 44-93, 635 nm fluorescence (AID 1108); conditions: small-molecule microarray binding, fluorescence 635 nm; higher = more signal;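 further: E7 fragment applied at 1 µg/mL in TBST for 1 h at 4 C; score combines spot fluorescence with its signal to noise ratio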
[12] = modulators of HCV replicon luciferase signal, primary screen, HCV replication inhibitor project, Huh7 cells, luciferase reporter (AID 1109); conditions: 48 h, higher = more signal;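 further: huh7 hepatoma cells harbouring a luciferase neomycin HCV replicon reporter; luciferase luminescence as measure of HCV replicon replication; test concentration not given here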
[13] = molecular target: Left-right determination factor 2 (Homo sapiens) (UniProt O00292); test: LEFTY2 binders on small-molecule microarrays, primary screen, biochemical, small-molecule microarray, 635 nm fluorescence scan (AID 1110); conditions: LEFTY2 binding, higher = more signal
Sequence of Left-right determination factor 2 (Homo sapiens) (O00292 whole entry, looked up): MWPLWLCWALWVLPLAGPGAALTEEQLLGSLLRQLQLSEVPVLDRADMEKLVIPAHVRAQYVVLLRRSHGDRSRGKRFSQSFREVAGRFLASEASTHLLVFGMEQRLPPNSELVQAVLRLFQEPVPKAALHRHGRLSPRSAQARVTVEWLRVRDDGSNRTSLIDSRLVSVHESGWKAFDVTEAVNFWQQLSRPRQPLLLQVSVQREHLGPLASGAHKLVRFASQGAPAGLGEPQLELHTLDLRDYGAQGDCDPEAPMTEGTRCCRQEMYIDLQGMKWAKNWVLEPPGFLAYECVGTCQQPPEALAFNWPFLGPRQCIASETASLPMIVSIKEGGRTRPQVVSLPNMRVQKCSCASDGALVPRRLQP

[14] = molecular target: Calmodulin-1 (Homo sapiens) (UniProt P0DP23); test: CALM1 binders on microarrays, EGTA buffer, profiling panel, biochemical, small-molecule microarray, Cy5-labelled CALM1 (AID 1111); conditions: Cy5-CALM1 binding fluorescence, higher = more signal;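 further: labelled calmodulin applied in Tris saline Tween buffer holding calcium plus EGTA and DTT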
[15] = molecular target: Calmodulin-1 (Homo sapiens) (UniProt P0DP23); test: calcium-bound CALM1 binders on microarrays, profiling panel, artefact control for SMM control-protein annotation, biochemical, small-molecule microarray, Cy5-labelled CALM1, plus calcium (AID 1112); conditions: Cy5-CALM1 binding fluorescence, higher = more signal;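 further: score merges spot fluorescence with signal to noise from triplicate slides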
[16] = small-molecule microarray binders of probe aWnt5a, primary screen, biochemical, biotinylated probe, 635/667 nm fluorescence (AID 1113); conditions: higher = more signal;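 further: score merges 667 nm fluorescence intensity with signal-to-noise per printed feature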
[17] = small-molecule microarray binders of probe aShh, primary screen, biochemical, biotinylated probe, 635/667 nm fluorescence (AID 1114); conditions: higher = more signal;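 further: probe is biotin-labelled aShh protein from a stem cell growth factor screen; measures binding of labelled protein to compounds printed on the slide; score merges feature fluorescence at 667 nm with signal-to-noise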
[18] = small-molecule microarray binders of probe aNog, primary screen, biochemical, biotinylated probe, 635/667 nm fluorescence (AID 1115); conditions: higher = more signal;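 further: probe is biotinylated aNog protein used at 0.15 µg/mL for 1 h at 4 C; z-score combines 667 nm fluorescence of each spot with its signal to noise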
[19] = molecular target: Torsin-1A-interacting protein 1 (Homo sapiens) (UniProt Q5JTV8); test: LAP1 binders from COS7 cell lysate, primary screen, small-molecule microarray, 635/667 nm fluorescence (AID 1116); conditions: COS7-hLAP1 lysate binding, 635 nm fluorescence, higher = more signal
Sequence of Torsin-1A-interacting protein 1 (Homo sapiens) (Q5JTV8 whole entry, looked up): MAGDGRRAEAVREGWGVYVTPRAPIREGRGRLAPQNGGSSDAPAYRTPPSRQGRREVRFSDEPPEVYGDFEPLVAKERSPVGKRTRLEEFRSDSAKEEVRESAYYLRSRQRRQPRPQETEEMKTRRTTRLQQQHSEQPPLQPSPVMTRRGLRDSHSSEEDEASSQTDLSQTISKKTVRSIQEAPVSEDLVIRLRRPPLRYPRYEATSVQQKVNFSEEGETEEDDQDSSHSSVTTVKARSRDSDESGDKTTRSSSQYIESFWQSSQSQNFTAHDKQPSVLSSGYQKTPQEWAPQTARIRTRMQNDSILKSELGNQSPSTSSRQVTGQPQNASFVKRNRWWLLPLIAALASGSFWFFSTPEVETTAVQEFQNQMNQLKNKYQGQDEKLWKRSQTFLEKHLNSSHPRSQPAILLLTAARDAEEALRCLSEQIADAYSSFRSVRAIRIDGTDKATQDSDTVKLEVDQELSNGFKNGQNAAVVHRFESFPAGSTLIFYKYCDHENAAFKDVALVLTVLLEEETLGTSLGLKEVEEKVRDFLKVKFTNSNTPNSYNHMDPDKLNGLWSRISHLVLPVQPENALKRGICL

[20] = molecular target: Alpha-bungarotoxin (Bungarus multicinctus) (UniProt P60615); test: alpha-bungarotoxin binders on microarray, profiling panel, artefact control for SMM control protein annotation, biochemical, small-molecule microarray, Alexa647 label, 635/667 nm fluorescence (AID 1117); conditions: alpha-BTX-A647 binding fluorescence, higher = more signal
Sequence of Alpha-bungarotoxin (Bungarus multicinctus) (P60615 whole entry, looked up): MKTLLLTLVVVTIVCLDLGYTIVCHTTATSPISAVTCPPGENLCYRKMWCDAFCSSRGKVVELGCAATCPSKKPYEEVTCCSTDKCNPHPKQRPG

Structure (SMILES) | composite z-score [1] | composite z-score [2] | composite z-score [3] | z-score [4] | composite z-score [5] | composite z-score [6] | composite z-score [7] | composite z-score [8] | composite z-score [9] | composite z-score [10] | composite z-score [11] | z-score [12] | composite z-score [13] | composite z-score [14] | composite z-score [15] | composite z-score [16] | composite z-score [17] | composite z-score [18] | composite z-score [19] | composite z-score [20]
CN(C)CCCCCCNC(=O)[C@@H]1C[C@@H]2C(=O)N[C@@H](CCCC[N+](C)(C)C)C(=O)N2[C@@H]1c1cccc(OCCO)c1 | 0.512 | 0.116 | 0.474 | -1.52 (inactive) | -1.11 | 0.218 | -0.962 | -0.714 | -0.377 | -0.246 | -0.0272 | 3.7 | -1.28 | -0.207 | -0.327 | -0.0981 | -0.295 | -0.444 | 2.09 | 0.217
Cc1ccc(S[C@]2(C(=O)NC(C)C)CC(=O)N(Cc3ccccc3)[C@@H]2c2ccc(CO)cc2)cc1 | 0.0089 | 0.108 | 0.915 | -0.538 (inactive) | -1.18 | -1.34 | -1.01 | -0.363 | -1.51 | 0.159 | -0.905 | -1.36 | -1.82 | -0.0379 | 0.175 | -0.124 | -0.2 | 0.0258 | -0.142 | 0.329
CC(C)N1C(=O)[C@@]2(Cc3ccccc31)c1ccccc1C(=O)N(Cc1ccccc1C(F)(F)F)[C@H]2c1ccc(CO)cc1 | 1.73 | 0.444 | -0.756 | -0.352 (inactive) | 0.178 | 0.366 | 0.0355 | 1.39 | 1.08 | 0.66 | 0.845 | -0.329 | -0.0311 | -0.157 | -0.0481 | 0.0607 | -0.09 | -0.0247 | 0.289 | -0.0261
COCCOC(=O)N1C(=O)[C@@]2(c3cc(C#CC4=CCCCC4)ccc31)[C@H](c1ccc(O)cc1)N1[C@H](c3ccccc3)[C@H](c3ccccc3)OC(=O)[C@H]1[C@@H]2C(=O)N1CCc2cc(OC)c(OC)cc2C1 | 0.835 | 0.15 | 0.338 | 0.864 (inactive) | 0.415 | 0.202 | 0.0275 | 0.227 | 0.0375 | 0.545 | 1.06 | -0.993 | -0.231 | 1.12 | 0.516 | -0.0332 | 0.0796 | 0.453 | 2.23 | 0.924
CCCCN1CC=CC23O[C@@H]4/C=C\CCCOC(=O)C4[C@H]2C(=O)N(CCCCCCO)[C@@H]3C1=O (stereo not given in full) | 0.502 | -0.196 | 0.663 | -1.09 (inactive) | -0.764 | -0.755 | -1.08 | -0.451 | -1.75 | 0.627 | 0.528 | 0.284 | -1.53 | -1.12 | -0.439 | -0.152 | 0.0639 | -0.346 | 3.21 | -1.09
CC1CC/C=C\[C@H]2OC34C=CCN(C(C)C)C(=O)[C@H]3N(C(C)CO)C(=O)[C@@H]4C2C(=O)O1 (stereo not given in full) | 0.048 | -0.27 | -0.335 | -0.789 (inactive) | -0.171 | -0.297 | -0.467 | 0.0275 | 0.165 | 0.727 | -0.607 | -1.43 | -0.334 | -0.174 | -0.824 | -0.128 | -0.304 | -0.0381 | 0.0726 | -0.215
O=C1N(Cc2ccccc2)Cc2ccccc2C[C@@]12COC(c1ccc(OCCCO)cc1)=N2 | 0.631 | 1.02 | 1.27 | 6.28 (inactive) | 0.334 | 1.27 | -0.622 | 0.288 | 0.306 | 1.4 | 1.19 | -3.52 | -0.0607 | 0.273 | 0.519 | -0.043 | 0.0287 | 1.09 | 0.724 | 0.491
COCCOC(=O)N1C(=O)[C@@]2(c3cc(C#CC4=CCCCC4)ccc31)[C@H](C(=O)N1CCCCCCC1)[C@H]1C(=O)O[C@H](c3ccccc3)[C@H](c3ccccc3)N1[C@@H]2c1ccccc1OCCO | 1.33 | 0.854 | 1.14 | -1.09 (inactive) | 0.536 | 1.3 | 0.846 | 1.44 | 0.865 | 1.75 | 1.37 | -0.794 | 0.327 | 1.78 | 0.759 | 0.16 | 0.926 | 1.2 | 1.94 | 1
COc1cccc(C)c1NC(=O)O[C@H]1[C@H](OC(=O)Nc2ccccc2)[C@@H](OC(=O)Nc2ccccc2)[C@@H](OC)O[C@@H]1CO | 1.5 | 0.266 | 0.553 | 0.449 (inactive) | 1.34 | 0.927 | 0.191 | 1.48 | 0.474 | 0.525 | 1.52 | -2.72 | 0.508 | 1.13 | -0.271 | 0.0321 | 0.157 | 0.0023 | 2.17 | 1.31
CC(C)(C)OC(=O)CC[C@]1(C(=O)N2CCOCC2)COC(c2ccc(OCCCO)cc2)=N1 | 1.45 | 0.37 | 0.668 | -0.713 (inactive) | 0.164 | -0.668 | 0.727 | -0.87 | -1.34 | 0.309 | 1.3 | 0.266 | -0.325 | 0.922 | 1.03 | -0.124 | 0.184 | -0.283 | 1.13 | -0.31
